Hits are enriched below; roughly 11% of the tested compounds scored in any of these assays.
JMJD2A Tudor = JMJD2A Tudor domain (human) inhibition. O75164. AlphaScreen JMJD2A-Tudor / H3K4me3 peptide binding. Potency, µM (top dose mostly 114 µM), hits mostly inhibitors. hit rate 4.4% among 390,000. AID 504339; also: nearly all actives have a fitted effect of over 50% in size
PLK1 PBD inh = PLK1 (human) polo-box domain binding inhibition; P53350; Plk1 PBD binding of FITC phosphopeptide, fluorescence polarization; Potency, µM, hits mostly inhibitors; hit rate 2.8% among 360,000; AID 720504; also: series mostly up to about 57 µM; nearly all actives have a fitted effect of over 65% in size
HP1b chromo inh = inhibitors of HP1-beta chromodomain binding to methylated histone tails. Potency, µM (highest dose often 114 µM), usual class: inhibitors. AlphaScreen HP1-beta / biotin-H3K9me3 peptide binding. hit rate 0.56% among 390,000. AID 540317. P83916; also: nearly all actives have a fitted effect of over 70% in size
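Compound inhibition of the preformed complex between 50 nM HP1-beta and 50 nM biotinylated H3K9me3 peptide was read by AlphaScreen. Buffer was PBS pH 7.4 with 0.01% Tween-20. Incubations ran 30 min at room temperature, with 10 ug/mL donor/acceptor beads.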
G9a block = G9a (human) methyltransferase inhibition; Potency, µM (doses to about 102 µM), hits mostly inhibitors; hit rate 8.8% among 350,000; G9a H3K9 monomethylation, AlphaScreen, 2 h; AID 504332; also: nearly all actives have a fitted effect of over 75% in size
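Step 1: enzyme (final 20 nM) with compound, 15 min RT. Step 2: substrate peptide 500 nM and SAM 20 uM, 2 h RT. Step 3: anti-H3K9me1 antibody and AlphaScreen beads, 10 min, then plate read.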
VDR inh = vitamin D3 receptor (human) inhibition; P11473; VDR-SRC2-3 peptide fluorescence polarization, 2 h; Potency, µM, hits mostly inhibitors; hit rate 0.93% among 400,000
Target sequence (P11473 whole entry, looked up): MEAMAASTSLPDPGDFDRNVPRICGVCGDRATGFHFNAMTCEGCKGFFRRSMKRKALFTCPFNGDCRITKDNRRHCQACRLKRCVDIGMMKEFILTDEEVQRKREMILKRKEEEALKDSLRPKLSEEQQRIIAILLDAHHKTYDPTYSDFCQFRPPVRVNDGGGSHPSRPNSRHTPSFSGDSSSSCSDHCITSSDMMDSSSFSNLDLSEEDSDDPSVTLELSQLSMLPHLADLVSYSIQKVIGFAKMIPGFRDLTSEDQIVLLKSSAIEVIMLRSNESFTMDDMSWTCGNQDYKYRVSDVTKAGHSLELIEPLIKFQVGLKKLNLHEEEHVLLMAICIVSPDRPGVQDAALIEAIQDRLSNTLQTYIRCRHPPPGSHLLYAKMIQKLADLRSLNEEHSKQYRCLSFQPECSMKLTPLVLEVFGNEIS
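FP read-out; VDR + SRC2-3 coactivator peptide; 23 nl compound by pintool; 2 h RT incubation; reagents held at 4 deg C, protected from light.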
BAZ2B inh = inhibitors of human BAZ2B bromodomain; Q9UIF8; hit rate 4.4% among 360,000; AlphaScreen BAZ2B-H3K14Ac peptide displacement; Potency, µM (titrated, usually from 114 µM), hits mostly inhibitors; AID 504333; also: nearly all actives have a fitted effect of over 60% in size
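Complex of BAZ2B and biotin-H3K14Ac (50 nM apiece) forms over 30 min at RT, then faces library compounds up to 110 uM for another 30 min; AlphaScreen beads added, 20 min dark incubation, luminescence read.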
Each line names hits and unclear results; the compound was inactive in the other large screens. Calls follow the shape of the dose curve; as a rule, active = well fitted curve in the direction sought with a large enough effect; inconclusive = small, poorly fitted or top-dose-only effect, or another doubt; inactive = no such curve, though single readings can be large; an effect the other way counts as inactive or inconclusive.

O=C(N/N=C/c1ccncc1)c1ccccn1	G9a block 2µM, BAZ2B inh 50µM
O=[N+]([O-])c1ccc(S(=O)(=O)N/N=C/c2ccc3c(c2)OCO3)cc1	G9a block 50µM, BAZ2B inh inconclusive
CCOC(=O)c1ccc(N2Cc3cc(C)c(C)cc3C2)cc1O	G9a block inconclusive (no result: JMJD2A Tudor, PLK1 PBD inh, HP1b chromo inh, VDR inh)
CC(C)C1NC(C(=O)O)Cc2c1[nH]c1ccccc21 (stereo not drawn)	none (no result: G9a block)
O=C(CN1CCN(S(=O)(=O)c2ccc(Cl)cc2)CC1)c1ccc(O)c(O)c1	JMJD2A Tudor 18µM, BAZ2B inh inconclusive (no result: G9a block)
COc1cc(C(=O)Oc2cc(C)cc(C)c2)cc(OC)c1OC	none
Cc1nc(C)c(C(=O)N(c2ccccc2F)C(C(=O)NCC2CCCO2)c2ccccc2)s1 (stereo not drawn)	JMJD2A Tudor inconclusive, PLK1 PBD inh 27µM, VDR inh inconclusive
COc1cc(NC(=O)CN2C(=O)CN(C)C(=O)c3ccccc32)cc(OC)c1OC	none (no result: PLK1 PBD inh)
COc1ccccc1-c1oc2ccccc2c1C#CCCO	JMJD2A Tudor inconclusive, BAZ2B inh 50.1µM
COc1ccc(/C=C2/NC(=O)N(CC(=O)Nc3cccc(C)c3)C2=O)cc1O	none
C=CCSc1nc(C)c(CCC(C)C)c(=O)[nH]1	PLK1 PBD inh 27µM
N/C(=N\OC(=O)Cc1cccc2ccccc12)c1ccccn1	none
COc1ccc(-c2[nH]c(-c3ccc(O)cc3)nc2-c2ccccc2)cc1	JMJD2A Tudor 63µM, G9a block inconclusive, BAZ2B inh 10µM (no result: PLK1 PBD inh)
CCOC(=O)c1c(C)[nH]c(C)c1C(=O)COC(=O)c1ccc(OC)cc1	G9a block 40µM, BAZ2B inh inconclusive
CCCOc1ccc(-c2c(C(=O)N/N=C(\C)c3ccncc3)nnn2-c2nonc2N)cc1	BAZ2B inh inconclusive (no result: G9a block)
Cc1cc(C)cc(-n2c(=O)c3ccccc3n(CC(=O)NCC3CCCO3)c2=O)c1 (stereo not drawn)	none
CCN(Cc1ccccc1)C(=O)c1cc2c(OC)c(OC)c(OC)cc2[nH]1	BAZ2B inh inconclusive
O=C(Cn1nc(-c2cccc([N+](=O)[O-])c2)c2ccccc2c1=O)Nc1cccnc1	G9a block inconclusive
COc1cc(O)c(NC(C)=O)c2nonc12	G9a block 22µM
CC(=O)Nc1ccc(NCN2C(=O)C3C4CCC(C4)C3C2=O)cc1 (stereo not drawn)	none
CC1=CN2C(=N)/C(=C/c3ccco3)C(=O)N=C2S1	none
CC1=NOC(=O)/C1=C\c1ccc(-c2ccc(Br)cc2C(=O)O)o1	PLK1 PBD inh 2.7µM, VDR inh 79µM, BAZ2B inh inconclusive (no result: G9a block)
Cc1ccc(S(=O)(=O)c2nc(-c3ccc(F)cc3)oc2N2CCN(c3ccccc3)CC2)cc1	JMJD2A Tudor inconclusive, G9a block inconclusive, BAZ2B inh inconclusive (no result: PLK1 PBD inh)
S=c1[nH]nc(-c2ccc(Br)o2)n1Cc1ccccc1	JMJD2A Tudor 32µM, G9a block inconclusive
CCOc1ccc(OCCOCCn2ccnc2)cc1	JMJD2A Tudor 8.91µM, HP1b chromo inh inconclusive, G9a block inconclusive, BAZ2B inh 79.4µM
CCOc1ccc(NC(=O)CCN2CCN(S(=O)(=O)c3cc(Cl)ccc3OC)CC2)cc1	G9a block inconclusive
O=C(N/N=C/c1ccc2c(c1)OCO2)c1ccc(Br)o1	JMJD2A Tudor inconclusive, G9a block inconclusive, BAZ2B inh 79µM
Cc1cccc(OCCCC(=O)Nc2ccc(S(=O)(=O)Nc3nccs3)cc2)c1C	JMJD2A Tudor inconclusive, G9a block 45µM, BAZ2B inh inconclusive
Cc1noc(C)c1C(=O)Nc1ccc(N(C)C)cc1	G9a block inconclusive
COc1ccc(NC(=O)c2ccc(Cc3ccc(C)cc3)o2)cc1	G9a block inconclusive
COc1cccc(C(=O)Nc2ccccc2C(=O)N2CCCC2)c1	BAZ2B inh inconclusive
C#CCOCCOCCOCCNc1nc(N2CCN(C(=O)CCCCCCCCCCNC(=O)[C@H](CCCCN)n3cc(CCCC(=O)O)nn3)CC2)nc(N2CCN(C(=O)CCCCCCCCCCNC(=O)[C@@H]([C@H](C)O)n3cc(C)nn3)CC2)n1	JMJD2A Tudor inconclusive
CCOC(=O)CCC(=O)NNC(=O)c1ccc(NC(=O)c2ccccc2)cc1	JMJD2A Tudor inconclusive, PLK1 PBD inh 30µM (no result: G9a block)

Bioassay records: PubChem BioAssay, National Center for Advancing Translational Sciences (NCATS)
